The text below walks through data of PubChem BioAssay (NCATS).

Test [1] in a line: qHTS assay for small molecule agonists of retinoid X receptor alpha signaling (AID 588544). The settings on record: HEK293T RXRa-UAS-bla, beta-lactamase reporter, 18 h; 530 nm emission.
Test [2] deals with Thyroid hormone receptor beta (Homo sapiens) (UniProt P10828). The experiment in a line: qHTS assay for small molecule agonists of thyroid hormone receptor beta signaling (AID 588545; calls by dose curve;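 also: 0% = DMSO only and 100% = 10 nM T3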). The settings on record: TR-UAS-bla GripTite HEK 293, beta-lactamase ratio, agonist mode, 18 h, percent of T3 response, DMSO as zero; series mostly up to 76.7 µM. Put shortly: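 Beta-lactamase reporter activity under TR response element control is measured in HEK 293 cells after 18 hrs compound exposure. Signal is ratiometric CCF4 fluorescence, 460/530 nm.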
(In general: In qHTS, concentration-response curves come from the screen itself.)

The nature of test [3]: qHTS assay for small molecule antagonists of retinoid X receptor alpha signaling (AID 588546; active = well fitted inhibition curve with a large enough effect in the signal ratio, with a control signal flat, not every such curve was filed as active; the % refers to the signal ratio;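 also: cells stimulated with 9-cis-retinoic acid as agonist; % is scaled to controls: 0 for no effect and ±100 for the full control effect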). The settings on record: HEK293T RXRa-UAS-bla, beta-lactamase ratio, antagonist mode; measured here: W530 green channel, cytotoxicity proxy. The essentials: (§1)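 Beta-lactamase reporter inhibition, read as CCF4 fluorescence ratio (ex 405, em 460/530 nm) after 2 h at RT. HEK293T UAS-bla cells, 2500/well, were stimulated with 9-cis-RA at 500 or 100 nM final alongside test compound for 18 h at 37 C.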

For test [4], the target named is Retinoic acid receptor RXR-alpha (Homo sapiens) (UniProt P19793). The test is described as above. The settings on record: HEK293T RXRa-UAS-bla, beta-lactamase ratio, antagonist mode. Put shortly: as §1
Test [5] deals with Thyroid hormone receptor beta (Homo sapiens) (UniProt P10828). The experiment in a line: qHTS assay for small molecule antagonists of thyroid hormone receptor beta signaling (AID 588547; active = well fitted inhibition curve with a large enough effect in the signal ratio, with a control signal flat, not every such curve was filed as active; the % refers to the signal ratio;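 also: cells stimulated with 0.4 nM T3 agonist during compound exposure; % is scaled to controls: 0 for no effect and ±100 for the full control effect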). Particulars: TR-UAS-bla HEK293, beta-lactamase ratio, antagonist mode, 18 h. Put shortly: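 TR-UAS-bla GripTite HEK293 cells in 2% charcoal/dextran FBS medium; compounds 0.59 nM to 92 uM with T3 at 0.4nM final, 18 h at 37 C. Beta-lactamase read by CCF4 fluorescence (460/530 nm); Hill fits gave IC50 and efficacy.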

The nature of test [6]: qHTS assay for small molecule agonists of the antioxidant response element (ARE) signaling pathway (AID 651741; active = well fitted activation curve with a large enough effect in the signal ratio; the % refers to the signal ratio; also: % of control where 0% means no effect). The settings on record: HepG2 ARE-bla reporter, beta-lactamase FRET ratio, 16 h; series mostly up to 96 µM. Put shortly:
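HepG2 ARE-bla reporter cells, 2,000/well; 5 h settle at 37 C/5% CO2; compound pin transfer (23 nL, DMSO); 16 h at 37 C; LiveBLAzer B/G FRET substrate, 2 h RT; fluorescence intensity read.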

Test [7] can be described thus: qHTS assay for small molecule activators of the nuclear factor-kappa B (NF-kB) signaling pathway (AID 651749; active = well fitted activation curve with a large enough effect in the signal ratio; the % refers to the signal ratio; also: % of control where 0% means no effect). The settings on record: NF-kB-bla ME-180 cells, beta-lactamase FRET ratio, 16 h; stronger effect = higher value. Put shortly: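 NF-kB-bla ME-180 cells, 2,000/well; 23 nL compound or DMSO pinned; 16 hr, 37C/5% CO2; beta-lactamase FRET read-out.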
A short description of test [8]: qHTS assay for environmental chemicals that activate the Aryl hydrocarbon Receptor (AhR) signaling pathway (AID 651777). Also: % of control where 0% means no effect; nearly all actives have a fitted effect of over 15% in size. The settings on record: 1A2-DRE human hepatoma cells, luciferase, 24 h; activation: stronger effect = higher value. The essentials:
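Stable CYP1A2 promoter/DRE-luciferase human hepatoma line treated 24 hr; One-Glo luminescence, 30 min RT.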

Test [9] concerns the target Peroxisome proliferator-activated receptor alpha (Homo sapiens) (UniProt Q07869). The experiment in a line: qHTS assay for small molecule agonists of the peroxisome proliferator-activated receptor alpha (PPARalpha) signaling pathway (AID 651778). Also: % of control where 0% means no effect. The settings on record: PathHunter PPARalpha complementation, chemiluminescence, 6 h; max response: stronger effect = higher value. The essentials:
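Enzyme-fragment complementation assay in which ligand-bound PPARalpha translocates and forms an active enzyme that generates chemiluminescence. Cells were plated overnight, exposed to compound for 6 hr at 37 C, and then given detection reagent for 60 min at room temperature.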

Test [10] can be described thus: qHTS assay for small molecule agonists of the antioxidant response element (ARE) signaling pathway measured by Nrf2-dependant transcriptional activity (AID 720636; active = well fitted curve in the direction sought with a large enough effect in the repeat runs; an effect the other way counts as inactive or inconclusive;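 also: HepG2 cells with an ARE-driven luciferase reporter; % of control where 0% means no effect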). The settings on record: ARE-luc HepG2, Nrf2 luciferase reporter, 16 h; series mostly up to 92.4 µM. The essentials: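 Reporter gene assay, HepG2 ARE-luc: 16 hr compound, 37 C, 5% CO2; read-out luciferase luminescence.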

A short description of test [11]: qHTS assay for small molecule agonists of the antioxidant response element (ARE) signaling pathway measured by Nrf2-dependant transcriptional activity - cell viability counter screen (AID 720653; active = well fitted curve in the direction sought with a large enough effect in the repeat runs; an effect the other way counts as inactive or inconclusive; also: % is scaled to controls: 0 for no effect and ±100 for the full control effect). Particulars: ARE-bla HepG2 viability, CellTiter-Glo ATP luminescence, 16 h; max response: stronger effect = lower value. The essentials: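 ARE-bla HepG2 cells treated with compounds for 16 h at 37C; this counter screen measures viability as intracellular ATP by CellTiter-Glo luminescence after 30 min at room temperature.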

Test [12] in a line: qHTS assay for cell viability of HEK293 cells (AID 743288). Also: % is scaled to controls: 0 for no effect and ±100 for the full control effect; nearly all actives have a fitted effect of over 50% in size. The settings on record: ATP luminescence (CellTiter-Glo), 18 h; max response: stronger effect = lower value. The essentials:
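Quantitative high-throughput screen: compounds were pinned onto parental HEK293 cells (2,000 per well) after a minimum 5 h settling at 37 C, incubated 18 h at 37 C, and intracellular ATP measured by luciferase luminescence.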

A short description of test [13]: qHTS assay for cell viability of the p53RE-bla HCT-116 cell line (AID 743292). Also: % is scaled to controls: 0 for no effect and ±100 for the full control effect; nearly all actives have a fitted effect of over 55% in size. Particulars: p53RE-bla HCT-116 viability, ATP luminescence, 16 h; series mostly up to 95 µM. The essentials: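 Readout: CellTiter-Glo luminescence after 30 min RT. Treatment: compounds in DMSO, 16 h, 37 C. Cells: CellSensor p53RE-bla HCT-116, 4,000/well, preincubated 5 h.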
Test [14] concerns the target Nuclear receptor subfamily 1 group I member 2 (Rattus norvegicus) (UniProt Q9R1A7). The experiment in a line: qHTS assay for small molecule activators of the rat pregnane X receptor (rPXR) signaling pathway (AID 651751; call rule not given here; also: 0% is about no effect). The settings on record: rPXR reporter cells, luciferase (One-Glo), 24 h.
The nature of test [15]: qHTS assay for small molecule activators of the human pregnane X receptor (PXR) signaling pathway (AID 720659; call rule not given here; also: 0% is about no effect). Particulars: DPX-2 HepG2 CYP3A4-luciferase, 24 h; series mostly up to 92.3 µM.
Test [16] concerns the target Mitogen-activated protein kinase 10 (Mus musculus) (UniProt Q61831). The experiment in a line: JNK3 AlphaScreen Assay (AID 530; active = well fitted curve in either direction with a large enough effect, not every such curve was filed as active;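 also: kinase came from lysate of stimulated human HepG2 cells; signal reports phosphorylation of biotinylated GST-cJun 1-79 at Ser73 with 10 µM ATP; % is scaled to controls: 0 for no effect and ±100 for the full control effect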). The settings on record: JNK3 lysate, c-Jun phosphorylation; series mostly up to 57.1 µM. Put shortly:
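HepG2 lysate (IL-1b/TNFa pre-activated) + biotin-GST-cJun 1-79 + anti-pSer73 cJun; cpd titration, 15 min RT; ATP 10 uM start; Tris pH 7.6, MgCl2, DTT, vanadate; beads in EDTA buffer; AlphaScreen.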

Inconclusive results are not listed. Calls of active or inactive are those of the source. Unless noted, calls follow the shape of the dose curve; as a rule, active = well fitted curve in the direction sought with a large enough effect; inconclusive = small, poorly fitted or top-dose-only effect, or another doubt; inactive = no such curve, though single readings can be large; an effect the other way counts as inactive or inconclusive.

Thyroid hormone receptor beta (Homo sapiens), sequence (P10828 whole entry, looked up): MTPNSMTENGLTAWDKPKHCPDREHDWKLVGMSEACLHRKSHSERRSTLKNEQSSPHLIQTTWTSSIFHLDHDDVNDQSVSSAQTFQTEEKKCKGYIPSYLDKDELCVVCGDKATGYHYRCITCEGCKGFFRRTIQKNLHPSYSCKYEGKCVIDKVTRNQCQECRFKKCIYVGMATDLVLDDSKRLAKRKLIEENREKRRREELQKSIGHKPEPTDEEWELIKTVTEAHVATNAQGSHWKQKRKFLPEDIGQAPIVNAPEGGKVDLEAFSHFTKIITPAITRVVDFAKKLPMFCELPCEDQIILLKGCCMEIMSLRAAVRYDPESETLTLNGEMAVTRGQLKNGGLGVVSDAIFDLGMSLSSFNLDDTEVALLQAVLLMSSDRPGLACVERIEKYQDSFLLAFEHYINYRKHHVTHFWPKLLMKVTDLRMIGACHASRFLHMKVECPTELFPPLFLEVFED
Retinoic acid receptor RXR-alpha (Homo sapiens), sequence (P19793 whole entry, looked up): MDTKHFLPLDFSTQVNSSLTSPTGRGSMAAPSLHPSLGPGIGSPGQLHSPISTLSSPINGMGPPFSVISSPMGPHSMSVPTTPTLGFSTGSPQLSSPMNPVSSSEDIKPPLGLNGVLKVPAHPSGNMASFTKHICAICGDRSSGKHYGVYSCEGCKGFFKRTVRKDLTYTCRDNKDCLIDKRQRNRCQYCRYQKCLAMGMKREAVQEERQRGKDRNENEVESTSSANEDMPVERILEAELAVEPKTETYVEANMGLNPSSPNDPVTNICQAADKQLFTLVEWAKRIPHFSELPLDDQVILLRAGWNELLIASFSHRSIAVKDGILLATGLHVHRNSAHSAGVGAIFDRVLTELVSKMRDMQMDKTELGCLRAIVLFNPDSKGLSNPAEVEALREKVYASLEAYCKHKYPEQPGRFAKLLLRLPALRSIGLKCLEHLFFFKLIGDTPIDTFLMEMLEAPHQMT
Nuclear receptor subfamily 1 group I member 2 (Rattus norvegicus), sequence (Q9R1A7 whole entry, looked up): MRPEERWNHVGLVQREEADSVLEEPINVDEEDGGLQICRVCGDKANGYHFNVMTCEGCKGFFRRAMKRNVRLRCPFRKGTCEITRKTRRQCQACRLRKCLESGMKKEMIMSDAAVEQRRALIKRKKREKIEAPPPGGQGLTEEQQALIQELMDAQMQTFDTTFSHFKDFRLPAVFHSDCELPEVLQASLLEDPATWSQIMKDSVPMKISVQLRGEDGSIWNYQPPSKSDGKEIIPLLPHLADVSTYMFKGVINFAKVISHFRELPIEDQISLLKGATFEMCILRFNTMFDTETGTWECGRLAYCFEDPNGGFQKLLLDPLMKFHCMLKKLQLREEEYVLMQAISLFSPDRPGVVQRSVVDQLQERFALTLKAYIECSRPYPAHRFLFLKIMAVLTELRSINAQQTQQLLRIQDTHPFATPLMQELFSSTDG
Peroxisome proliferator-activated receptor alpha (Homo sapiens), sequence (Q07869 whole entry, looked up, the tested form may be a part): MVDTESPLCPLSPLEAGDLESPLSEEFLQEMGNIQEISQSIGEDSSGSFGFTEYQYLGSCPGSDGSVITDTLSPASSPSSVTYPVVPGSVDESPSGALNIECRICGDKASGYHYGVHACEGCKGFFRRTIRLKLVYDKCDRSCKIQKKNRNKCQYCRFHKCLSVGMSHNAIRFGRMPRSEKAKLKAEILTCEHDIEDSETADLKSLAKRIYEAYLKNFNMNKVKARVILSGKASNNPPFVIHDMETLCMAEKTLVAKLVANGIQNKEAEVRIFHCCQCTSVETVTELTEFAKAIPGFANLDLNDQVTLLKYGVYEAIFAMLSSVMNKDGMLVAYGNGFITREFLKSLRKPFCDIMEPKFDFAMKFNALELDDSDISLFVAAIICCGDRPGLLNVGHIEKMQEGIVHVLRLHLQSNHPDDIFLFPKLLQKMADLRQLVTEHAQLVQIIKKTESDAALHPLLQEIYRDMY

As for `CC1CCC(C(C)C)C(O)C1` (stereo unspecified), the max response is -16.3% in test [1]; -12.2% in [3]; 5.79% (inactive) in [4]; -0.619% (inactive) in test [9]; 1.08% (inactive) in [11]; -1.68% (inactive) in test [12]. Besides, the max response in [14] is -4.79% (inactive). The outcome in test [2] and in test [15] was inactive. The activity change % (negative = inhibition) in [5] is -1.02% (inactive). Further, the Potency entry in [6], in [10] and in test [13] was “inactive” each time. Besides, the activation in [7] was -2.43% (inactive); in test [8], -1.72% (inactive).
In the case of `Clc1ccc(CS[C@@H](Cn2ccnc2)c2ccc(Cl)cc2Cl)cc1`, the Potency entry in test [16] is “inactive”.
